Reference: PubChem BioAssay (NCATS)
Inconclusive results are not listed. The source made the active and inactive calls. The call rests on the fitted dose curve; in most records, active means well fitted curve in the direction sought with a large enough effect; inconclusive means small, poorly fitted or top-dose-only effect, or another doubt; inactive means no such curve, though single readings can be large; an effect the other way counts as inactive or inconclusive. Peptide text beside a SMILES is read from it.

How the values were obtained:
Furin (Homo sapiens) = Furin (Homo sapiens) (UniProt P09958); experiment: Furin counterscreen qHTS for Zika virus inhibitors (AID 1347149); further: nearly all actives have a fitted effect of over 70% in size; further: potency means the concentration at half of the fitted maximal effect
Summary of the method: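 Fluorogenic cleavage of BOC-RVRR-AMC (2 microM final, Km ~15 µM) was monitored (ex 340, em 450 nm) at 37C after 15 min RT preincubation of 5 nM furin with compounds in HEPES pH 7.0 buffer with CaCl2 and Triton X-100. Percent inhibition was fitted to a 4-parameter Hill curve.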

[1] = tested on: Zika virus NS2B-NS3 protease (linked construct); experiment: Confirmatory screen NINDS AMC qHTS for Zika virus inhibitors (AID 1347152); further: potency means the concentration at half of the fitted maximal effect; nearly all actives have a fitted effect of over 70% in size
Summary of the method: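 Linked NS2B-NS3 protease, 1 nM, in 10 mM Tris-HCl pH 8.0, 0.01% Tween 20; compounds preincubated 15 min at room temperature. Nle-KRR-AMC 10 microM (Km 18.3 µM); 15-min fluorescence change (340/450 nm) fitted to 4-parameter Hill.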

[2] = Confirmatory screen GU Rhodamine qHTS for Zika virus inhibitors qHTS (AID 1347157); settings: purified enzyme assay, Rhodamine110 substrate fluorescence, 15 min; further: potency means the concentration at half of the fitted maximal effect; nearly all actives have a fitted effect of over 70% in size
Summary of the method: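 Unlinked NS2B/NS3, 25 nM; Rhod110 peptide, 1.5 microM; compounds, up to 114 microM. Reaction run 15 min at RT in 10 mM Tris-HCl pH 8.0, 0.01% Tween 20; kinetic fluorescence change fitted with a 4-parameter Hill model.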

[3] = tested on: Zika virus NS2B-NS3 protease (unlinked complex); experiment: Primary screen GU Rhodamine qHTS for Zika virus inhibitors: Unlinked NS2B-NS3 protease assay (AID 1347159); further: nearly all actives have a fitted effect of over 60% in size; further: potency means the concentration at half of the fitted maximal effect
Summary of the method: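 Compounds, tested up to 114 microM, were incubated for 15 minutes with 25 nM unlinked NS2B-NS3 protease at pH 8.0. Cleavage of 1.5 microM Rhodamine110 substrate was then followed by fluorescence for 15 minutes.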

[4] = tested on: Zika virus NS2B-NS3 protease (linked construct); experiment: Primary screen NINDS Rhodamine qHTS for Zika virus inhibitors (AID 1347160); further: nearly all actives have a fitted effect of over 55% in size; further: potency means the concentration at half of the fitted maximal effect
Summary of the method: (§1)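 Percent inhibition, normalized to uninhibited and enzyme-free controls, is fitted to a 4-parameter Hill equation. Fluorescence change comes from a 15-min cleavage of 1.5 microM bis-peptide Rhodamine110 substrate by 25 nM linked NS2B-NS3 at room temperature.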

[5] = Confirmatory screen NINDS Rhodamine qHTS for Zika virus inhibitors (AID 1347161); settings: purified enzyme assay, Rhodamine110 substrate fluorescence, 15 min; further: potency means the concentration at half of the fitted maximal effect; nearly all actives have a fitted effect of over 60% in size
Summary of the method: as §1

[6] = tested on: Zika virus NS2B-NS3 protease (linked); experiment: 384 well plate NINDS AMC confirmatory qHTS for Zika virus inhibitors (AID 1347163); further: nearly all actives have a fitted effect of over 50% in size; further: potency means the concentration at half of the fitted maximal effect
Summary of the method: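 Linked NS2B-NS3 protease (final 5 nM, 30 nM or 60 nM) was preincubated with compounds (final up to 1 mM) for ~15 minutes. Ac-VKTGKR-AMC substrate (final 30 microM) then reacted for 25 minutes at room temperature in the dark. Fluorescence (ex 355/em 460 nm) was normalized to no-enzyme and no-inhibitor controls.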

[7] = tested on: Zika virus NS2B-NS3 protease (linked construct); experiment: 384 well plate NINDS Rhodamine confirmatory qHTS for Zika virus inhibitors (AID 1347164);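 further: fluorescence from protease cleavage of Ac-LKRR-rhodamine 110 substrate; potency means the concentration at half of the fitted maximal effect; nearly all actives have a fitted effect of over 65% in size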
Summary of the method: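 Linked NS2B-NS3 protease (final 5, 30 or 60 nM) preincubated ~15 minutes with compounds, then 10 microM Ac-LKRR-Rhodamine 110 added. Fluorescence (485/538 nm) read after 25 minutes at room temperature, normalized to no-enzyme and no-inhibitor controls.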

[8] = Vero cells viability qHTS for Zika virus inhibitors (AID 1347167)
Summary of the method: (§2)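 Counter-screen for cytotoxicity of hits from NS2B-NS3 protease qHTS. Overnight-attached cells (2.5 x 10^5 cells/mL, DMEM/4% FBS) were dosed in titration, incubated 24 to 48 hours, then assayed by CellTiter Glo.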

[9] = HepG2 cells viability qHTS for Zika virus inhibitors (AID 1347168)
Summary of the method: as §2

[10] = ZIKV-mCherry secondary qHTS for Zika virus inhibitors (AID 1347158); further: top concentration of the series differs between compounds
Summary of the method: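 Vero cells (5,000/well) were given compound, then infected with ZIKV-mCherry at MOI 1 for 48–72 h at 37 °C. After PFA fixation and Hoechst staining, imaging gave percent mCherry-positive cells. The positivity threshold was RFU above 450, 3 SD over negative controls.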

[11] = Tertiary RLuc qRT-PCR qHTS assay for Zika virus inhibitors (AID 1347169); further: top concentration of the series differs between compounds; nearly all actives have a fitted effect of over 55% in size
Summary of the method: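 Vero cells (1,000/well) infected with recombinant ZIKV-RLuc (Cambodian) at MOI 1-2 after compound addition, 48-72 hrs at 37 degrees C. Live-cell Renilla luciferase substrate added; luminescence read after 1-1.5 hrs.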

[12] = tested on: Zika virus NS2B-NS3 protease (unlinked complex); experiment: Confirmatory screen GU AMC qHTS for Zika virus inhibitors (AID 1347153); settings: Recombinant NS2B-NS3 protease, AMC substrate fluorescence; further: potency means the concentration at half of the fitted maximal effect; nearly all actives have a fitted effect of over 70% in size
Summary of the method: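 Unlinked enzyme 25 nM, Tris pH 8.0/0.01% Tween 20; cpd 15 min RT, dark; + AMC substrate 10 µM (Km 18.3 µM); 340/450 nm read at t0 and 15 min; % inhibition → 4-param fit.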

[13] = target: N-terminal Xaa-Pro-Lys N-methyltransferase 1 (Homo sapiens) (UniProt Q9BV86); experiment: qHTS Assay for Inhibitors of N-terminal methyltransferase 1 (NTMT1): LOPAC validation of the NTMT1 SAHH-coupled ThioGlo3 Assay (AID 1347143); settings: recombinant NTMT1, SAHH-coupled ThioGlo3 fluorescence
Summary of the method: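 Fluorescence read-out (excitation 340nm, emission 450nm) of SAH-derived thiol, measured via SAHH coupling and ThioGlo3, taken immediately and after a 30 min room-temperature reaction, then normalized to the background read. Enzyme: NTMT1 at 125nM; cofactor SAM 100uM in the added reagent.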

[14] = target: Lysine-specific demethylase 5B (Homo sapiens) (UniProt Q9UGL1); experiment: Optimization screen for KDM5B Histone Demethylases FDH coupled qHTS against the LOPAC library (AID 1347166)
Summary of the method: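 KDM5BDeltaAP (200nM final) preincubated 10 min with compound, then 12.5uM H3K4Me3, 25uM a-ketoglutarate, ascorbate, Fe(II), NAD+ and FDH added; 50mM HEPES pH 7.5, 0.01% Tween-20. NADH fluorescence (340/450 nm) change over 30 min, room temperature.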

[15] = tested on: Zika virus NS2B-NS3 protease; experiment: Primary screen GU AMC qHTS for Zika virus inhibitors (AID 1347154); further: nearly all actives have a fitted effect of over 70% in size
Summary of the method: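 Unlinked Zika NS2B hydrophilic domain/NS3 protease domain noncovalent complex (25 nM final) in 10 mM Tris-HCl pH 8.0, 0.01% Tween 20, with AMC peptide substrate. Fluorescence (ex 340, em 450 nm) change over 15 min, room temperature; percent inhibition fitted to 4-parameter Hill equation.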

Measured: Potency

Sequence of Furin (Homo sapiens) (P09958 whole entry, looked up): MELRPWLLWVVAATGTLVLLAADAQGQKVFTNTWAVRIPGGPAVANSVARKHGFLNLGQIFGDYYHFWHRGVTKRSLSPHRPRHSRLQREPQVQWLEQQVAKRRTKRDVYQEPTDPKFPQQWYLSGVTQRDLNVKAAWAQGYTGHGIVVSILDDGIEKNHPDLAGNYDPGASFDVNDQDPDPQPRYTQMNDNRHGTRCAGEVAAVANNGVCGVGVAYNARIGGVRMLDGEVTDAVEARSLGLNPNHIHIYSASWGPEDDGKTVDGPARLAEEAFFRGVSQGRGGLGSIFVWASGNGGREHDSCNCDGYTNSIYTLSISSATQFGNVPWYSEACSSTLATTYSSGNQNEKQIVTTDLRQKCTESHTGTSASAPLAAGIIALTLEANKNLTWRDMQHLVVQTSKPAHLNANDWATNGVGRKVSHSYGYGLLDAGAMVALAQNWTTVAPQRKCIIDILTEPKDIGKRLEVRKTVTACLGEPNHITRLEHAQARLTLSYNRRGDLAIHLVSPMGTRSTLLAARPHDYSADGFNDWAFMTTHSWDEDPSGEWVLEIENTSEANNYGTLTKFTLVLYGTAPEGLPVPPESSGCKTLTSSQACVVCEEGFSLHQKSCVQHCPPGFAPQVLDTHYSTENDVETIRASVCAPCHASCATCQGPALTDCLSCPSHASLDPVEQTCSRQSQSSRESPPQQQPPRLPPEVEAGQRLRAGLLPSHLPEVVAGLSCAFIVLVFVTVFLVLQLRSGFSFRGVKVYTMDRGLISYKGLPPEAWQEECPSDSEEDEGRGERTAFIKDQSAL
Sequence of N-terminal Xaa-Pro-Lys N-methyltransferase 1 (Homo sapiens) (Q9BV86 whole entry, looked up): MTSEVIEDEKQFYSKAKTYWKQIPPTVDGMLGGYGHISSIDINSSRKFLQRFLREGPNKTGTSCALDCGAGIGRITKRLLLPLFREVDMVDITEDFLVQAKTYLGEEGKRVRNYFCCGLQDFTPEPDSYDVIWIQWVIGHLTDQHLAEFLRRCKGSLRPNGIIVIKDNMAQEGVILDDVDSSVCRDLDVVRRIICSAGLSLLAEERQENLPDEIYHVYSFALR
Sequence of Lysine-specific demethylase 5B (Homo sapiens) (Q9UGL1 whole entry, looked up): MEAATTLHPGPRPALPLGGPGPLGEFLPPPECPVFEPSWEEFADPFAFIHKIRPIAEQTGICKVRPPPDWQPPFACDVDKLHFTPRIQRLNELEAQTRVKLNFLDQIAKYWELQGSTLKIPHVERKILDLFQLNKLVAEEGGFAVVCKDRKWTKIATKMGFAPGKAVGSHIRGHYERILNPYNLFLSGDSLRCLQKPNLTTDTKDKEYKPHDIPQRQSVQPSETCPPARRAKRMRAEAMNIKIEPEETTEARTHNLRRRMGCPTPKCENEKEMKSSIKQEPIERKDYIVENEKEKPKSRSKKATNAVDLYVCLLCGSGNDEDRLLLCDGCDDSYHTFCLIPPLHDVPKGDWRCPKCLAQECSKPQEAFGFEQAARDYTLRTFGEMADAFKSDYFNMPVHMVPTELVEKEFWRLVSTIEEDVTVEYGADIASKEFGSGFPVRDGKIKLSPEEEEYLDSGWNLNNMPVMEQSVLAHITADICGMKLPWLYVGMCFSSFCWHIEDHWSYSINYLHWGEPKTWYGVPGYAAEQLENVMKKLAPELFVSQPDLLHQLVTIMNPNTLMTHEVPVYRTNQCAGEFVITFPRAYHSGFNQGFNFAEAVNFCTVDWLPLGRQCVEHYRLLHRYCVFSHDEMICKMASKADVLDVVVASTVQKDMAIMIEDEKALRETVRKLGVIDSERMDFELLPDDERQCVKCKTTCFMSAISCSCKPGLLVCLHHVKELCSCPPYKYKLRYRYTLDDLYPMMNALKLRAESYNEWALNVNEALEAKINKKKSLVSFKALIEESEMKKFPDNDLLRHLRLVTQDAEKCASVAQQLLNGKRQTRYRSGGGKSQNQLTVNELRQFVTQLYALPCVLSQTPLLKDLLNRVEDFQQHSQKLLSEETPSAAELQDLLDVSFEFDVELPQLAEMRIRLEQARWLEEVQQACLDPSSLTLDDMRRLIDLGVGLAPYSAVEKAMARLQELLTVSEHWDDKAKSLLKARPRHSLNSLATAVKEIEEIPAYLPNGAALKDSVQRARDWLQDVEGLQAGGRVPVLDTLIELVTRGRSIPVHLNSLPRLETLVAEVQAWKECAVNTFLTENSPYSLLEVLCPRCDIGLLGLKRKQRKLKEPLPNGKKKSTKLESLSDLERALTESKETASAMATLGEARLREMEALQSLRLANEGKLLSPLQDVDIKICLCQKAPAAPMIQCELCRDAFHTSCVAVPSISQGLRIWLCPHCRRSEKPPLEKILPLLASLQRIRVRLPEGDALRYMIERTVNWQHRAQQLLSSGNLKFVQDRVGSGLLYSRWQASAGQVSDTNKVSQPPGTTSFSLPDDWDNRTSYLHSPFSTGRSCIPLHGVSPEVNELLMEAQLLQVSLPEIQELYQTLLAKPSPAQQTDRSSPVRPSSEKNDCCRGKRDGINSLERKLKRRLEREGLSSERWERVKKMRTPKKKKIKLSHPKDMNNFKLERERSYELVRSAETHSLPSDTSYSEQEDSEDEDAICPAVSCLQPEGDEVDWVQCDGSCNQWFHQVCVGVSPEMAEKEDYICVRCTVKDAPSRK

N#CC1C(=O)Nc2scc(-c3ccc(-c4ccccc4O)cc3)c2C1=O (centres undefined)
active: [1] 22.1 µM | [2] 3.93 µM | [3] 2.51 µM | [4] 3.16 µM | [5] 2.48 µM | [6] 6.31 µM | [7] 12.6 µM
inactive: Furin (Homo sapiens) | [8] | [9]

CC(C)C1=CCC(C)(O)C(OC2OC(CO)C(O)C(O)C2O)C1 (centres undefined)
inactive: Furin (Homo sapiens) | [10] | [8] | [9] | [11]
active: [2] 27.3 µM | [3] 22.4 µM | [4] 10 µM | [5] 7.68 µM | [7] 5.62 µM

CC12CCC3C(C)(C)C(O)CCC3(C)C1Cc1c(oc(C(=O)O)cc1=O)O2 (centres undefined)
active: [2] 24.3 µM | [5] 27.3 µM
inactive: [4] | [11]

O=C(O)c1cc(O)c2cccc(O)c2c1O[C@@H]1O[C@H](CO)[C@@H](O)[C@H](O)[C@H]1O
inactive: [10] | [6] | [8] | [9] | [11]
active: Furin (Homo sapiens) 34.3 µM | [1] 30.6 µM | [12] 30.6 µM | [2] 10.9 µM | [3] 10 µM | [4] 5.01 µM | [5] 2.73 µM | [7] 2.82 µM

CN1Cc2c(N)cccc2C(c2ccccc2)C1 (centres undefined)
inactive: [14]
active: [13] 35.5 µM

CC1(C)CC[C@]2(C(=O)O[C@@H]3O[C@H](CO)[C@@H](O)[C@H](O)[C@H]3O)CC[C@]3(C)C(=CCC4[C@@]5(C)C[C@@H](O)[C@H](O)[C@@](C)(CO)C5CC[C@]43C)C2C1 (some centres undefined)
inactive: [3] | [11]
active: [2] 11.7 µM

CC(=O)N[C@@H](CC(=O)O)C(=O)N[C@@H](CCC(=O)O)C(=O)O (Ac-Asp-Glu-OH)
inactive: [15]

CNc1cc(OC)c(C(=O)N[C@H]2CCN(Cc3ccccc3)[C@H]2C)cc1Cl
inactive: [15]
